Among the test systems are T-47D breast; BT-549 breast; MDA-MB-435 melanoma; SW-620 colon; MCF7 breast; HCT-116 colon; HCC-2998 colon; KM12 colon.
Experiment in all cases: NCI-60 one-dose screen, 48 h (100 = growth as untreated, 0 = no growth, -100 = all killed)
What all share (details): 10 µM unless noted

Structures are written as SMILES. This is part of a sample that, as a whole, favours compounds with a hit. Of some 83,000 tested, about 20% had one in any assay.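 Plates (96-well) were seeded with cells, treated with compound at one concentration, and incubated for 48 hours before percent growth was determined.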 Values without a mark were called inactive. Active and inactive are the calls of the source. Rule for the calls: active = growth percent below 10; inactive = the rest.

Consider `C=C(C)[C@@H]1CC[C@]2(C)[C@H](CC=C3[C@@H]4C[C@](C)(C(=O)N5CCN(C)CC5)CC[C@]4(C)CC[C@]32C)[C@@]1(C)CCC#N`, for which the growth in the experiment on T-47D breast is 42.4%; with BT-549 breast, 56.6%; in the experiment with MDA-MB-435 melanoma, 51.3%; in the experiment with SW-620 colon, 57.1%; in the experiment on MCF7 breast, 34.1%; in the experiment on HCT-116 colon it was 26.7%. Besides, the growth was 70.6% in the experiment on HCC-2998 colon and 53.6% with KM12 colon.
For the compound `Cc1ccc(NC(=O)c2nc(S(C)=O)oc2-c2ccc(F)cc2)cc1Nc1nccc(-c2cccnc2)n1` (stereo unspecified), the growth in the experiment with T-47D breast is 40%; in the experiment with BT-549 breast it was 26.9%; in the experiment with MDA-MB-435 melanoma, 82.5%; in the experiment on SW-620 colon, 8.58% (active); in the experiment on MCF7 breast it was 50.7%; in the experiment with HCT-116 colon, -53.3% (active). Besides, the values for the growth in the experiment on HCC-2998 colon and in the experiment on KM12 colon were 97.5% and 50.1%, respectively.
As to `COc1cccc2nc(Nc3cccc(NC(=O)c4ccc(N5CCN(C)CC5)c(C(F)(F)F)c4)c3)ccc12`, the growth in the experiment with T-47D breast is 36.7%; in the experiment with BT-549 breast it was 67%; with MDA-MB-435 melanoma it was 19.9%; in the experiment on SW-620 colon, -33.3% (active); with MCF7 breast, -12.9% (active); with HCT-116 colon, 6.56% (active). For the same compound, the growth was -7.74% (active) in the experiment with HCC-2998 colon and -7.59% (active) with KM12 colon.
For the compound `CC(CN1CCN(CCOCCO)CC1)CN1c2ccccc2Sc2ccc(Cl)cc21` (stereo unspecified), the growth with T-47D breast is 62.7%; with BT-549 breast, 79.1%; with MDA-MB-435 melanoma, 22.4%; with SW-620 colon it was 63.6%; with MCF7 breast, 55.6%; with HCT-116 colon it was 37.5%. The growth with HCC-2998 colon was 39.5%; in the experiment on KM12 colon, 28%.
Regarding `Cc1cc(C)c(C#N)c(SCC(=O)c2sc3c(C#N)c(C)cc(C)[n+]3c2[O-])n1`, the growth was 38.1% with T-47D breast; 30.4% in the experiment with BT-549 breast; -59.2% (active) in the experiment with MDA-MB-435 melanoma; 20.3% in the experiment with SW-620 colon; 13.4% in the experiment with MCF7 breast; 16.8% in the experiment on HCT-116 colon. For the same compound, the growth was 15.8% with HCC-2998 colon and 16.4% in the experiment on KM12 colon.
For `C=CCOc1c(Br)cc(Br)cc1Br`, the growth was 65.1% in the experiment on T-47D breast; 67.4% in the experiment on BT-549 breast; 27.2% in the experiment with MDA-MB-435 melanoma; 76.1% in the experiment with SW-620 colon; 40.5% in the experiment on MCF7 breast; 54.5% in the experiment on HCT-116 colon. In addition, the figures for the growth in the experiment on HCC-2998 colon and with KM12 colon were 95.1% and 84.8%, respectively.
As for `Cc1ccc(NC(=O)c2nc(S(C)(=O)=O)oc2-c2ccc(F)cc2)cc1Nc1ccc2ncn(C)c(=O)c2c1`, the growth with T-47D breast is -9.98% (active); with BT-549 breast, 66.3%; in the experiment with MDA-MB-435 melanoma, 69.4%; in the experiment on SW-620 colon, -6.67% (active); in the experiment on MCF7 breast it was 52.5%; in the experiment on HCT-116 colon, -10.8% (active). Further, the growth was 99.7% in the experiment on HCC-2998 colon and 59.2% with KM12 colon.
Consider `Nc1ccc(C(OC(=O)c2cc3ccccc3c(Cc3c(O)c(C(=O)OC(c4ccc(N)cc4)(c4ccc(N)cc4)c4ccc(N)cc4)cc4ccccc34)c2O)(c2ccc(N)cc2)c2ccc(N)cc2)cc1`, for which the growth in the experiment on T-47D breast is 17.2%; in the experiment on BT-549 breast it was -4.24% (active); in the experiment on MDA-MB-435 melanoma, 6.93% (active); with SW-620 colon, 15.9%; in the experiment with MCF7 breast, 9.51% (active); with HCT-116 colon, 8.88% (active). Moreover, the figures for the growth in the experiment with HCC-2998 colon and in the experiment on KM12 colon were 9.42% (active) and 5.29% (active), respectively.
Take `Clc1ncnc2scc(C3COc4ccccc4O3)c12` (stereo unspecified): the growth in the experiment on T-47D breast was 78.2%; in the experiment with BT-549 breast it was 70%; with MDA-MB-435 melanoma, 97.5%; with SW-620 colon it was 93.3%; with MCF7 breast it was 76.7%; in the experiment with HCT-116 colon it was 86.2%. Also, the growth with HCC-2998 colon was 87.7%; with KM12 colon it was 104%.
With `NC(N)=N/N=C\c1cccc(OCc2ccccc2)c1`, the growth in the experiment with T-47D breast was 26.6%; with BT-549 breast, 94.1%; in the experiment on MDA-MB-435 melanoma, 35.1%; in the experiment on SW-620 colon it was 36%; in the experiment with MCF7 breast, 47.2%; in the experiment with HCT-116 colon, 41.9%. Moreover, the growth was 4.51% (active) in the experiment with HCC-2998 colon and 68.3% in the experiment on KM12 colon.
With `O=C(O)c1ccccc1N=Cc1ccccc1`, the growth in the experiment with T-47D breast is 101%; in the experiment on BT-549 breast it was 112%; with MDA-MB-435 melanoma, 95.2%; in the experiment on SW-620 colon, 107%; in the experiment with MCF7 breast, 109%; with HCT-116 colon, 101%. Also, the growth is 102% in the experiment with HCC-2998 colon and 105% in the experiment on KM12 colon.
`Cc1[nH]nc2ccc3nc(-c4ccc5[nH]ncc5c4)c4c(c3c12)CCCC4`: the growth in the experiment on T-47D breast was 24.1%; in the experiment with BT-549 breast, 18.5%; in the experiment with MDA-MB-435 melanoma, 3.38% (active); in the experiment on SW-620 colon, 6.74% (active); in the experiment on MCF7 breast, 28%; with HCT-116 colon, 6.66% (active). The figures for the growth in the experiment with HCC-2998 colon and in the experiment on KM12 colon were 45.2% and 12.6%, respectively.
`COc1ccccc1NC(=O)OCC12COCN1COC2`: the growth in the experiment with T-47D breast was 102%; in the experiment on BT-549 breast, 117%; in the experiment with MDA-MB-435 melanoma it was 102%; in the experiment with SW-620 colon, 101%; with MCF7 breast, 92.4%; in the experiment with HCT-116 colon it was 113%. The growth in the experiment with HCC-2998 colon is 116%; in the experiment on KM12 colon, 107%.
Take `CCOC(=O)c1ccc(NC(=O)NC2=NCCS2)cc1`: the growth in the experiment with T-47D breast was 35.8%; in the experiment on BT-549 breast it was 24.2%; in the experiment on MDA-MB-435 melanoma, 48.3%; in the experiment with SW-620 colon, 77.8%; in the experiment with MCF7 breast, 33.4%; with HCT-116 colon, 93%. The growth in the experiment with HCC-2998 colon is 45%; in the experiment with KM12 colon, 15.5%.
Turning to `COc1ccc(-c2nsc3c2NC(=O)CC3c2ccc3c(c2)OCO3)cc1` (stereo unspecified), the growth in the experiment on T-47D breast is 33.2%; in the experiment with BT-549 breast it was 53.6%; in the experiment with MDA-MB-435 melanoma, -38.5% (active); in the experiment with SW-620 colon it was 24.9%; in the experiment with MCF7 breast it was 22.7%; in the experiment on HCT-116 colon, 28.6%. Further, the growth in the experiment on HCC-2998 colon is 39.4%; in the experiment on KM12 colon, 31.2%.
Turning to `Clc1ccc(-c2nc(Br)cn3ccnc23)cc1`, the growth in the experiment on T-47D breast was 54.4%; with BT-549 breast it was 84.1%; with MDA-MB-435 melanoma, 111%; with SW-620 colon it was 91.5%; in the experiment on MCF7 breast it was 64.1%; in the experiment on HCT-116 colon, 77.8%. For the same compound, the growth in the experiment with HCC-2998 colon was 104%; in the experiment on KM12 colon, 86.6%.
Consider `CN(C)c1ccc(/C=N/Nc2nnc3n2N=C(c2ccc(Cl)cc2)CS3)cc1`, for which the growth is 84.2% with T-47D breast; 90.3% with BT-549 breast; 97.5% in the experiment on MDA-MB-435 melanoma; 102% with SW-620 colon; 77.4% in the experiment with MCF7 breast; 99% in the experiment on HCT-116 colon. Further, the growth with HCC-2998 colon is 106%; with KM12 colon it was 101%.
